These results are taken from PubChem BioAssay AID504882 (Broad Institute, 2011).

Out of some 1,200 compounds screened, about 290 (24%) were called active. About 9% were inconclusive and are not listed. The rule behind the calls is not given here. The list is a sample of the results. Results with a measured potency or affinity are listed apart.

A short description of this test: LCL viability reduction – cell-based, plate reader, cherry-picks, set 2, cytotoxicity control, dose response (AID 504882). To be noted: EBV lymphoblastoid cells (LCL) viability; series mostly up to 19.5 µM.
In the case of `O=C(O)c1cccc(Nc2ccnc(Nc3cccc(C(=O)O)c3)n2)c1`, the compound was classed as inactive.

On to `COc1ccc(Nc2oc(COc3ccccc3OC)nc2C#N)cc1`, for which the result was inactive.

For `Cc1ccc(/C=C/C(=O)C2C(=O)c3ccccc3C2=O)cc1`, the outcome was inactive.

With `COc1ccc(-c2nc(CS(=O)CC(=O)NCc3ccc(Cl)cc3)c(C)o2)cc1` (centres undefined), the call was inactive.

Consider `O=C(NCc1ccccc1)c1cccc(COc2ccc3c(c2)CCC3)c1`, for which the result was inactive.

On to `CC(C)Oc1ccc(C2CC(=O)NC2=O)cc1` (centres undefined), for which the compound was called inactive.

Regarding `CCCCCc1ccc(-c2ccc(/C=C/C(=O)O)cc2)nc1`, the outcome was inactive.

As for `O=C(NCCOc1ccccc1)c1ccc2c(c1)OCO2`, the outcome was inactive.

For `C(=N\Nc1ccc2ccccc2n1)/c1ccc2c(c1)OCO2`, the result was inactive.

In the case of `COc1ccc(/C=C2\SC(=O)N(CCCC(=O)Nc3ccc(C(=O)O)cc3)C2=O)cc1`, the call was inactive.

In the case of `N=c1c(-c2nc3ccccc3[nH]2)cc(C(=O)c2cccs2)nn1-c1ccccc1`, the result was inactive.

In the case of `Cc1cc(NC(=O)c2ccc(C)s2)n(-c2nc3ccccc3[nH]2)n1`, the compound was called inactive.

As to `CSc1ccccc1C(=O)N1CCC2(CC1)CC(=O)c1ccccc1O2`, the outcome was inactive.

With `CS(=O)(=O)Nc1ccc(C2=NN(S(C)(=O)=O)C(c3ccccc3)C2)cc1` (centres undefined), the compound was called inactive.

Turning to `Cc1cccc(NC(=O)Nc2c(C)n(C)n(-c3ccccc3)c2=O)c1C`, the call was inactive.

Consider `CCc1ccccc1NC(=O)COC(=O)c1c(C)nsc1NC`, for which the result was inactive.

In the case of `CCc1ccc(/C=C2\SC(=S)N(CCCC(=O)Nc3ccccn3)C2=O)cc1`, the compound was classed as inactive.

Take `CCN1CCN(Cc2ccc(NC(=O)c3ccc(C)c(NC(=O)c4ccno4)c3)cc2C(F)(F)F)CC1`: the compound was called inactive.

Consider `CCN1CCN(Cc2ccc(NC(=O)c3ccc(C)c(NC(=O)c4nccn4C)c3)cc2C(F)(F)F)CC1`, for which the compound was called inactive.

On to `COC(=O)C(NS(=O)(=O)c1ccc(N2CCCC2=O)cc1)c1ccccc1` (centres undefined), for which the compound was called inactive.

Regarding `CC(=NNC(=S)N1CCCCCC1)c1cccc2cccnc12`, the compound was called inactive.

For the compound `O=C(CSc1nnc(-c2cccc(S(=O)(=O)N3CCOCC3)c2)n1C1CCCCCC1)NCc1ccccc1`, the compound was called inactive.

For `N#CC(C#N)c1ccnc2ccccc12`, the compound was classed as inactive.

Turning to `CC(CCc1ccco1)N(C)S(=O)(=O)c1csc(C(N)=O)c1` (centres undefined), the outcome was inactive.

Regarding `CC1CCCN(C(=O)COC(=O)c2n[nH]c3ccccc23)C1` (centres undefined), the compound was classed as inactive.

Take `CCN(C(=O)c1cccc(NC(=O)c2ccccc2)c1)C1CCCCC1`: the compound was classed as inactive.

With `Brc1cccc(CSc2nnc(-c3ccncc3)o2)c1`, the compound was called inactive.

As to `O=c1oc2ccccc2c(O)c1/C=N/c1ccccn1`, the result was inactive.

For the compound `CCc1nn2cc(-c3ccccc3)nc2s1`, the result was inactive.

Regarding `O=C(NCC1CCOCC1)c1ccc(OC2CCN(Cc3ccccn3)CC2)cc1`, the outcome was inactive.

For `Cc1ccc(C(=O)Nc2cccc(C(F)(F)F)c2)cc1NC(=O)c1ccno1`, the call was inactive.

As to `COc1cnc(-c2ccccn2)nc1Sc1ccccc1Cl`, the outcome was inactive.

Consider `CCOc1ccc(NC(=O)CCc2nnc3ccc(N4CCC5(CC4)OCCO5)nn23)cc1`, for which the call was inactive.

As to `C[C@H](CO)N1C[C@H](C)[C@@H](CN(C)C(=O)NC2CCCCC2)Oc2c(NS(=O)(=O)c3cn(C)cn3)cccc2C1=O`, the compound was classed as inactive.

For the compound `CC1=CC(=NOC(=O)/C=C/c2ccccc2)C=C(C)C1=O`, the compound was called inactive.

Consider `CCc1ccccc1N(CC(=O)NCc1ccco1)C(=O)c1snc(C(N)=O)c1N`, for which the outcome was inactive.

Take `Cc1ccc(C(=O)Nc2cccc(C(=O)N/N=C/c3ccccc3F)c2)cc1`: the result was inactive.

For the compound `Oc1cccc(/C=N/NC(=S)NCCN2CCOCC2)c1O`, the compound was classed as inactive.

For `Cc1ccc(S(=O)(=O)N2c3ccccc3-c3c(ssc3=S)C2(C)C)cc1`, the compound was called inactive.

Take `Cc1ccc(S(=O)(=O)N2CCN(C(=O)COC(=O)COc3ccc(Cl)cc3)CC2)c(C)c1`: the result was inactive.

For the compound `O=C(Nc1nnc(N2CCCCCC2)s1)c1cc(-c2ccc(Br)cc2)on1`, the compound was classed as inactive.

Regarding `O=C(c1ccc(COc2ccccc2Cl)o1)N1CCCC1`, the result was inactive.

Consider `Oc1c(N=NC(=S)Nc2ccccc2F)c2ccccc2n1Cc1ccc(F)cc1`, for which the call was inactive.

As to `COc1ccc(NC(=O)C2CCCN(S(=O)(=O)c3cccc4nonc34)C2)c(OC)c1` (centres undefined), the call was inactive.

On to `CC1=C(CC(=O)O)c2cc(F)ccc2C1=Cc1ccc(S(C)(=O)=O)cc1`, for which the call was inactive.

In the case of `Cc1cc(NCCCn2ccnc2)n2ncc(-c3ccccc3)c2n1`, the compound was called inactive.

As for `CSc1nc(C)nc2c1c(=O)n(C)c(=O)n2C`, the compound was called inactive.

In the case of `Cc1ccc(S(=O)(=O)N2CCCCC2)cc1NC(=O)CNc1ccccc1N1CCCC1=O`, the outcome was inactive.

With `COc1ccc(Nc2oc(COc3ccc(Cl)cc3)nc2C#N)cc1`, the call was inactive.

In the case of `COCC(=O)N1CCC(Oc2ccc(C(=O)N3C[C@H]4CC[C@H]3C4)cc2)CC1`, the compound was called inactive.

Consider `O=C(CCS(=O)(=O)c1ccccc1)Nc1nccs1`, for which the result was inactive.

Take `COc1ccc(OC)c(NC(=O)COc2coc(CN3CCc4ccccc43)cc2=O)c1`: the compound was classed as inactive.

Turning to `O=C(OCc1nc2ccccc2s1)[C@@H]1CCCN1S(=O)(=O)c1ccccc1F`, the call was inactive.

For `Cn1cccc1/C=C1\CC(C(C)(C)C)C/C(=C\c2cccn2C)C1=O` (centres undefined), the outcome was inactive.

As for `COc1ccccc1-n1c(-c2ccccc2)n[nH]c1=S`, the outcome was inactive.

Take `CC(=O)c1ccc(-n2nnnc2SCC(=O)N2CCc3ccccc3C2)cc1`: the result was inactive.

For `CCN(Cc1ccncc1)C(=O)CCc1ccccc1`, the compound was called inactive.

As for `Cn1cccc1-c1cc(C(=O)N2CCc3c([nH]c4ccccc34)C2c2ccccn2)[nH]n1` (centres undefined), the compound was called inactive.

For the compound `Cc1ccc(CCNC(=O)Cc2ccc(NC3=NC4CS(=O)(=O)CC4S3)cc2)cc1` (centres undefined), the compound was classed as inactive.

On to `Cn1c(=O)c2ncn(CC(=O)O)c2n(C)c1=O`, for which the call was inactive.

As to `CCOc1cc(C(=O)OC(C)C(=O)Nc2ncc(Cl)cc2Cl)ccc1OCC(=O)N1CCOCC1` (centres undefined), the result was inactive.

As for `CC(=O)N1c2ccc(S(=O)(=O)N3CCC(C(=O)N4CCN(c5ccc(Cl)cc5)CC4)CC3)cc2CC1C` (centres undefined), the result was inactive.

`O=C1c2cccc3c(O)ccc(c23)C(=O)N1c1ccc(Cl)cc1`: the result was inactive.

In the case of `C/C(=N\NS(=O)(=O)c1ccc([N+](=O)[O-])cc1)c1cccs1`, the call was inactive.

Regarding `COc1cccc(-c2nc(NCc3ccccc3)c3ccccc3n2)c1O`, the compound was classed as inactive.

As for `COc1cccc(/C=N/Nc2ncnc(N)c2[N+](=O)[O-])c1OC`, the result was inactive.

With `COc1cccc(C(=O)O/N=C(\N)c2ccccn2)c1OC`, the outcome was inactive.

As to `O=C(O)c1ccc(-n2cncn2)c([N+](=O)[O-])c1`, the outcome was inactive.

As for `O=c1c([N+](=O)[O-])cn(Cc2ccccc2)c(=O)n1Cc1ccccc1`, the call was inactive.

In the case of `COc1cc(C(c2sc3nc(C)nn3c2O)N2CCc3ccccc3C2)cc(OC)c1OC` (centres undefined), the outcome was inactive.

`COc1cccc(C2Nc3ccc4ccccc4c3C3=C2C(=O)CC(C)(C)C3)c1OCC(=O)O` (centres undefined): the outcome was inactive.

On to `Cc1c(C=O)c2ccccn2c1C(=O)c1ccccc1Cl`, for which the outcome was inactive.

For the compound `Clc1ccc(-c2nnc(NC3=NCCCCC3)o2)cc1`, the result was inactive.

Regarding `C[C@@H](OC(=O)c1[nH]cnc1C(=O)N1CCc2ccccc2C1)c1ccccc1`, the compound was called inactive.

`COc1ccc(CCNC(=O)CSC(=O)c2ccccc2)cc1OC`: the call was inactive.

For `O=C(O)c1cn2c3c(ccc(Cl)c3c1=O)OCC2`, the compound was called inactive.

`CCCCN1C2CCCC1CC(NC(=O)C1CCCCC1)C2` (centres undefined): the call was inactive.

Turning to `O=C(NCc1ccco1)C1CC(=O)N(c2cccc(Cl)c2)C1` (centres undefined), the result was inactive.

Regarding `O=C(COC(=O)c1ccc(S(=O)(=O)NCc2ccco2)cc1)Nc1ccc(Cl)cn1`, the result was inactive.

`COc1ccc(-n2cc(C(=O)c3ccccc3O)cn2)cc1`: the result was inactive.

For `CCc1ccc(/C=C2\SC(=S)N(CCCC(=O)NC3=NCCS3)C2=O)cc1`, the compound was classed as inactive.

On to `COc1cccc(C(=O)N2CCN(c3nc4cc(C)cc(C)c4cc3C#N)CC2)c1`, for which the call was inactive.

As to `CCCSc1ccc([C@@H]2[C@H]3C(=O)N(C)C(=O)[C@H]3[C@]3(C(=O)OC)CCCN23)cc1OC`, the outcome was inactive.

For the compound `CCCn1c(C)cc(C(=O)CN2C(=O)c3ccccc3S2(=O)=O)c1C`, the result was inactive.

As for `CCSc1nnc(NC(=O)CSc2nnc(-c3c[nH]c4ccccc34)n2CC)s1`, the call was inactive.

Consider `CC(=O)c1ccccc1OCC(=O)Nc1cccc(S(=O)(=O)N2CCCC2)c1`, for which the result was inactive.

As to `O=C(CCCN1C(=O)[C@H]2CC=CC[C@H]2C1=O)NCc1nc(-c2ccc(Cl)cc2)no1`, the compound was classed as inactive.

Consider `Cc1cccc(-n2c(O)c(C=Nc3c(C)n(C)n(-c4ccccc4)c3=O)c3ccccc3c2=O)n1`, for which the outcome was inactive.

Take `COC(=O)C1=C(C)N(c2cc(C)cc(C)c2)/C(=C/c2ccc(O)cc2)C1=O`: the outcome was inactive.

Turning to `COc1cc(N)c(Cl)cc1C(=O)NC1CCN(Cc2ccccc2)CC1`, the result was inactive.

For `Cc1cccc(Nc2nc(Cl)ncc2F)c1C`, the compound was called inactive.

Regarding `Cc1ccccc1C(=O)N1CCN(c2ccc(NC(=O)c3cccs3)cc2)CC1`, the compound was classed as inactive.

Turning to `COc1cc(OC)cc(C(=O)N[C@H](C(=O)OCC(=O)c2ccc(C)c([N+](=O)[O-])c2)C(C)C)c1`, the outcome was inactive.

Consider `CCOC(=O)Oc1c(OC)cc(C(=O)O[C@@H]2C[C@@H]3CN4CCc5c([nH]c6cc(OC)ccc56)[C@H]4C[C@@H]3[C@H](C(=O)OC)[C@H]2OC)cc1OC`, for which the call was inactive.

On to `CCOC(=O)c1nc(NCc2ccccc2F)c2ccccc2n1`, for which the call was inactive.

With `CCOC(=O)c1cc(-c2ccccc2)n(CC(=O)Nc2cccc(OC)c2)c1C`, the compound was called inactive.

`COCCn1c(C)cc(C(=O)COc2ccc(C)nc2[N+](=O)[O-])c1C`: the result was inactive.

For `COC(=O)c1[nH]c2ccc(C)cc2c1NC(=O)NC1CCCCC1`, the compound was called inactive.

Turning to `CN(CC(=O)Nc1cccnc1)S(=O)(=O)c1ccc(Br)cc1`, the call was inactive.

For the compound `COc1ccccc1OCc1ccc(C(=O)c2ccccc2)cc1`, the outcome was inactive.

As for `COc1cc(C2CC(=O)N3CN(Cc4ccccc4)CSC3=C2C#N)ccc1OCc1ccccc1` (centres undefined), the outcome was inactive.

Turning to `O=C(O)C1CC(=O)N(c2ccc(Br)cc2)C1` (centres undefined), the call was inactive.

In the case of `CNS(=O)(=O)c1cccc(C(=O)OCC(=O)c2ccc3c(c2)OCCO3)c1`, the call was inactive.

As to `COc1ccc(OC)c2[nH]c(=O)c(CCNC(=O)c3ccc(S(=O)(=O)N(C)C)cc3)cc12`, the call was inactive.
